Measured values from ChEMBL document CHEMBL3988442, “University of Dundee, Small-Polar-MMV Screening Library” (2021).
Out of some 48,000 compounds screened, about 13,000 (27%) showed an effect of 50% or more. The list shows a part of the results.

tested on: Wolbachia pipientis; assay: Anti-Wolbachia Cell-Based Screen; assay type: functional; set-up: scale not given: in the data most compounds retested in dose-response had high values; conditions: 5 µM

Row | Compound | Percent Effect [%]
1 | Cc1ccccc1C1(CNC(=O)N2CCC(CC(N)=O)CC2)CC1 | -8.106
2 | CCC[C@H]1CN(Cc2nccn2C)C[C@@H]1NC(=O)C1(COC)CCC1 | -15.87
3 | Cc1cnn(CC(C)NCc2nc(-c3cccnc3)no2)c1 (configuration not stated) | 10.95
4 | CC1CCN(CCCNS(=O)(=O)Cc2ccccc2F)CC1 | -5.574
5 | O=C(NC[C@H]1Cn2c(-c3ccccc3)cnc2CO1)C1CCOCC1 | -9.795
6 | Cc1cc(NC(=O)[C@H]2CCCCN2C(=O)OC(C)(C)C)no1 | 12.93
7 | CC(C)[C@@H](CO)Nc1cc(-c2cn[nH]c2)ncn1 | 127.6
8 | O=C(NCc1cccnc1)N1CCn2c(Cn3cccn3)cnc2C1 | 2.46
9 | Cc1cc(C)n(CC(C)CNC(=O)N(C)Cc2ccco2)n1 (configuration not stated) | 23.18
10 | O=C(CN1CCN(c2ccnc3c(F)ccc(F)c23)CC1)NC1CC1 | -1.102
11 | CC(=O)N[C@@H]1CN(C(=O)c2ccoc2)C[C@H]1c1ccc(C)cc1 | 0.232
12 | Nc1nc2c(c(NC3CCCC3)n1)CCN(C(=O)C1CCOC1)CC2 (configuration not stated) | 4.82
13 | Cc1ccc2[nH]c(CN(C)c3cc(CN)nc(C)n3)nc2c1 | -0.384
14 | CC(C)c1nnc(CN2C(=O)OC[C@@H]2C(C)C)o1 | -6.188
15 | CN(Cc1ccc(-n2ccnc2)cc1)CC1CCCN1c1cccnn1 (configuration not stated) | 126.9
16 | CN(Cc1ccc2nsnc2c1)CC1(O)CCNC1 (configuration not stated) | 4.818
17 | NC(=O)c1ccc(C(=O)N2CCCCC2Cn2cccn2)s1 (configuration not stated) | 92.92
18 | CC(C)c1ncc2c(n1)CN(Cc1ccc(C(N)=O)cc1)CC2 | -9.095
19 | CN(C)CCN(Cc1ccccc1)C(=O)C1=NNC(=O)CC1 | -7.83
20 | CC(C#N)CSc1ccccc1NCC(=O)NC(=O)NC(C)(C)C (configuration not stated) | -19.45
21 | Cc1nnc(CN(C)CCCOc2ccc(Cl)cc2)o1 | -9.497
22 | Cn1cc(CCCNS(=O)(=O)N2CCCC2c2ccco2)cn1 (configuration not stated) | -2.203

Row | Compound | Percent Effect [%]
23 | CCS(=O)(=O)N1CCn2cc(CN(C)Cc3ccco3)nc2C1 | -9.31
24 | Fc1ccc(CNc2ccccc2Cn2cncn2)cc1 | -15.58
25 | O=C(CCc1ccccn1)N1CCN(C(=O)CC2CCCCC2)CC1 | -0.7864
26 | O=C(c1ccc(Cn2cc(Br)cn2)cc1)N1CCOCC1 | -22.08
27 | O=C(O)C(F)(F)F.O=C(O)C(F)(F)F.O=C(O)C(F)(F)F.c1cncc(CN2CCC3(CC2)CC(c2cccnc2)CO3)c1 (configuration not stated) | 108.2
28 | Cn1cc(S(=O)(=O)N2CCN(S(=O)(=O)c3ccc(Br)s3)CC2)cn1 | 96.55
29 | Cc1nc(C2CCCN(C(=O)c3cccc4c3OCO4)C2)no1 (configuration not stated) | 12.92
30 | Cc1cnc(N2CCc3ncnc(N4CCN(C)CC4)c3CC2)nc1.O=C(O)C(F)(F)F | -5.23
31 | Cc1cnc(N2CCn3c(CN4CCOCC4)nnc3C2)nc1.O=C(O)C(F)(F)F | -6.202
32 | CCS(=O)(=O)N1C[C@@H]2CN(Cc3ccco3)CCO[C@@H]2C1.O=C(O)C(F)(F)F | -13.85
33 | C[C@]1(O)CN(Cc2ncccc2F)CC[C@@H]1Oc1cccc(F)c1 | 113.6
34 | COc1nn(C)c2c1CCCN(C(=O)c1cccc(C)n1)C2.O=C(O)C(F)(F)F | 98.8
35 | O=C(NCCc1cccs1)[C@]12COC[C@H]1CN(C1CCOCC1)C2.O=C(O)C(F)(F)F | -30.21
36 | Cc1nc(Nc2nccs2)cc(C2CN(C(C)C)C2)n1 | 64.11
37 | CN(C)S(=O)(=O)N1CCN(c2nccc(C(F)(F)F)n2)CC1 | -20.82
38 | Cc1cccc(CNC(=O)CC2CCN(Cc3ccccn3)CC2)n1 | 99.8
39 | CC(C)Cc1n[nH]c(C2CC(=O)N(CC(C)C)C2)n1 (configuration not stated) | -3.52
40 | CN1CCN(C(=O)NCCc2ccc(F)cc2)[C@H]2CS(=O)(=O)C[C@H]21 | 8.781
41 | O=S(=O)(c1ccccc1)N1CCCCC1c1cc[nH]n1 (configuration not stated) | 7.34
42 | Cc1nc(COc2ccc(S(=O)(=O)N(C)C)cc2)sc1C | 104.7
43 | CCc1ncncc1C(=O)NCCN1CCC(C)CC1 | 6.983
44 | C=Cn1ncc(CN2CCc3nc(-c4ccncc4)nc(O)c3C2)c1C | 95.82

Row | Compound | Percent Effect [%]
45 | COc1ncccc1CNC(=O)NC1CCCOc2ccccc21 (configuration not stated) | 119.2
46 | O=C(c1ccc(C2CCCO2)s1)N1CCCOCC1 (configuration not stated) | 7.048
47 | Cn1ccnc1CN1CCN(CC(=O)NCC(F)(F)F)CC1 | 1.598
48 | Cc1nc(CN(C)C(=O)c2ccc(Cn3cnnn3)cc2)cs1 | -19.39
49 | CSCc1noc(Cn2ncn3cccc3c2=O)n1 | 40.19
50 | O=C1CCSCC(C(=O)N2CCN(C3CCCCC3)CC2)N1 (configuration not stated) | 2.707
51 | CC(CCc1ccccc1F)C(=O)NS(=O)(=O)CC1CC1 (configuration not stated) | -8.345
52 | Cn1ncc2c(=O)[nH]c(CN3CCCC3Cc3ccc(F)cc3)nc21 (configuration not stated) | 116
53 | CCNC(=O)C(C)(C)NC(=O)NCc1cccc(Br)c1 | 5.794
54 | CN(Cc1noc(C2CC2)n1)C1CCCN(c2cccnn2)C1 (configuration not stated) | 100.2
55 | O=C(O)C(F)(F)F.O=C1COC2(CCN(c3ccccn3)CC2)CN1 | -3.085
56 | O=C(c1cc(C2CC2)on1)N1CCCC(n2cncn2)C1 (configuration not stated) | 7.01
57 | Cc1nc(C)n(CC2CCCN(CCC(=O)N3CCOCC3)C2)n1 (configuration not stated) | 132.9
58 | CCN1CCCC(CNC(=O)C2(c3cc(C)cc(C)c3)CCC2)C1 (configuration not stated) | 97.54
59 | CCOCC1CN(S(=O)(=O)CC)Cc2nn(C)cc21 (configuration not stated) | -1.442
60 | CCN(CC)S(=O)(=O)N1CCC(c2c(C(N)=O)sc3ccccc23)C1 (configuration not stated) | 158.5
61 | CCc1cc(C(=O)N2CCCC2c2nc(C)c(F)c(O)n2)on1 (configuration not stated) | -4.896
62 | O=C(NC1CCC(O)CC1)c1cnc2c(cnn2C2CCCC2)c1 (configuration not stated) | -3.379
63 | CC(=O)NC1CCCN(C(=O)CCc2cccnc2)C1 (configuration not stated) | 16.44
64 | COc1cc(N2C[C@H]3CN(CC(=O)N(C)C)C(=O)[C@H]3C2)ncn1 | -6.391
65 | CN(C)C(C(=O)N1CC(c2ccccn2)C1)c1ccc2c(c1)OCO2 (configuration not stated) | -10.36
66 | Cc1occc1C(=O)N1CCO[C@H]2[C@H](OCc3ccccn3)CC[C@@H]21.O=C(O)C(F)(F)F | -3.941

Row | Compound | Percent Effect [%]
67 | CCOCC1CC2(CCN(C(=O)c3ccccc3F)CC2)CO1 (configuration not stated) | -17.98
68 | Cc1ccc(NC2CCN(C(=O)CCc3ccccc3)CC2)nn1 | 109.9
69 | Cc1cccc(CN2C(=O)CCC23CCN(C(=O)c2ccco2)CC3)n1.O=C(O)C(F)(F)F | 108.9
70 | CN(C)CCN(Cc1ccc(Cl)cc1)C(=O)c1cc[nH]n1 | 3.118
71 | Cn1cc2c(n1)C(CNC(=O)Cc1ccsc1)OCC2 (configuration not stated) | 6.682
72 | Cc1noc2ncc(C(=O)N(CC3CCOC3)C3CC3)cc12 (configuration not stated) | -8.329
73 | COc1ccc(-c2cc(CNc3ncnc4c3CCNCC4)no2)cc1 | 113.1
74 | Cc1cccc(NCc2ncc(C(C)(C)C)o2)c1 | -14.59
75 | CCC1CN(C(=O)c2ccc(=O)[nH]n2)CCC(=O)N1Cc1ccccc1 (configuration not stated) | 3.625
76 | CCOC(=O)N(C)C1CCN(Cc2csc(C)n2)CC1 | -9.858
77 | CN1CCC(c2cccc(Cc3ccc(F)cc3)n2)CC1 | -5.274
78 | Cc1oc(C(=O)O)cc1S(=O)(=O)Nc1cccc(Cl)c1F | 105.9
79 | CCS(=O)(=O)N1CC[C@H]2[C@H]1CC(=O)N2Cc1csc(C)n1 | 96.63
80 | COC(=O)C1C=CCN1C(=O)c1cc(COc2ccccc2)[nH]n1 (configuration not stated) | 114.9
81 | CCOCC1CN(Cc2ccc(OC)cc2)Cc2nn(C)cc21.O=C(O)C(F)(F)F (configuration not stated) | 11.5
82 | Cc1cnn(CC2CCCN2c2ncnc3c2CCC3)c1 (configuration not stated) | 7.449
83 | Cn1ccnc1CN1C(=O)CO[C@H]2CN(Cc3ccccc3O)C[C@H]21 | -13.53
84 | Cc1nc(O)c2c(n1)CCN(Cc1cc(C)sc1C)CC2 | 92.9
85 | COCCC1(C(=O)NCCc2nncn2C2CC2)CCC1 | -3.297
86 | Cc1cnn(CCNCc2nc(-c3ccsc3)oc2C)c1 | -10.22
87 | COc1ccc(CNC(=O)N2CCc3sccc3C2)cc1O | 11.16
88 | CCCN(Cc1ccccc1O)C(=O)Nc1cnn(CCOC)c1 | -1.283

Row | Compound | Percent Effect [%]
89 | CCn1ccnc1CN(C)C1CCCN(CCc2ccccc2)C1 (configuration not stated) | 17.47
90 | CC(=O)N(CCc1ccccc1)CC(=O)Nc1ccccc1C#N | -7.598
91 | Cc1ccccc1-c1cncc(C2CCN(C)CC2)n1 | -14.26
92 | N#CCc1ccc(NC(=O)N[C@H](CO)Cc2ccc(O)cc2)cc1 | -6.882
93 | CCCC(=O)N1CCCC(c2ccccn2)C1 (configuration not stated) | 152.5
94 | CC(C)N1CCC(c2cc(C(F)(F)F)n3ccnc3n2)CC1 | 75.91
95 | COc1c2ccc(C(=O)NCCCn3ncccc3=O)cc2nn1C | 16.19
96 | O=C(c1cscn1)N1C[C@H]2CCC[C@@]2(COCc2ccccn2)C1 | 128
97 | Cc1ccc(CS(=O)(=O)N2CC[C@H]3[C@H]2CCN3C)cc1 | 6.881
98 | Cc1nn(C)c(N(C)C)c1CNCc1ccnn1C | -14.99
99 | CCOC(=O)CCC(=O)N1CCC(CSCc2ccco2)CC1 | -5.481
100 | CCS(=O)(=O)CCN1CCCC1c1noc(C2CC2)n1 (configuration not stated) | -6.058
101 | Nc1nc2c(c(N3CCCC(OCc4ccccn4)C3)n1)CCNCC2 (configuration not stated) | 94.61
102 | CC(=O)N1CC[C@H]2CC(=O)N(C3CC3)CC[C@H]2C1 | -2.772
103 | COc1cccc(CN2CCN(C(=O)CN3CCOCC3)CC2)n1 | -0.8074
104 | COCc1c(C(=O)NC2CCCC2)nnn1-c1ccc(C)cc1 | -4.164
105 | Cn1ncc(NC(=O)Cn2cc(-c3ccc(F)cn3)cn2)n1 | 2.479
106 | CCCS(=O)(=O)N1CCOC2(CCCN(c3ncc(F)cn3)C2)C1 (configuration not stated) | -2.367
107 | CCC(C)NS(=O)(=O)Cc1cccc(NC(=O)C(C)C)c1 (configuration not stated) | -6.422
